# High-throughput results: PubChem, The Scripps Research Institute Molecular Screening Center
# NCOA3 inh – inhibitors of human steroid receptor coactivator 3 (SRC3). 360,000 compounds, 0.17% hits. inhibition, % at 3.6 µM. HEK293 GAL4-SRC3 luciferase reporter, luminescence. AID 588352;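 active = inhibition above a per-campaign cutoff, the mean of all compounds plus 3 SD, cut at about 60% in these data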;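 also: 0% = DMSO-treated cells and 100% = gossypol-treated cells at 36 µM; higher means less SRC3-driven luciferase light from the GAL4 reporter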
# NR5A2 inv ag – suppresses constitutive activity of human LRH-1. O00482. HEK293T StAR-luciferase reporter, LRH-1 transfected, 24 h. inhibition, % at 3.6 µM. 360,000 compounds, 0.13% hits. AID 602396;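 active = inhibition above the mean inhibition of all tested compounds plus 3 SD, cut at about 73% in these data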;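 also: 0% = DMSO wells and 100% = reporter-only cells lacking LRH-1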
# SRC2 inh – inhibits human steroid receptor coactivator 2 | Q15596 | HEK293 GAL4-SRC2 luciferase reporter, luminescence | inhibition, % at 9 µM | 370,000 compounds, 0.17% hits;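 active = inhibition above the mean inhibition of all tested compounds plus 3 SD, set per campaign, cut at about 52% in these data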;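 also: 0% = DMSO treated cells and 100% = cells given Gossypol at 36 µM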
# NCOA1 inh – inhibits human SRC1 coactivator | HEK293 GAL4-SRC1 luciferase reporter, luminescence | 360,000 compounds, 0.12% hits | inhibition, % at 3.6 µM;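 active = inhibition above the campaign mean plus 3 SD, with each screening campaign given its own cutoff, cut at about 60% in these data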;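 also: 0% = DMSO treated cells and 100% = gossypol at 36 µM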
# NR2F2 inh – blocks human COUP-TFII nuclear receptor. P24468. HEK293T NGFI-A luciferase reporter, luminescence. inhibition, % at 8.6 µM. 370,000 compounds, 0.7% hits;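 active = inhibition above a per-plate cutoff, mean inhibition of test wells between control levels plus 3 SD, cut at about 38% in these data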;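 also: cells cotransfected with COUP-TFII expression vector driving the NGFI-A reporter; 0% = median of COUP-TF2 test wells and 100% = reporter-only cells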
# VP16 Luc counter – counter-screen for COUP-TFII antagonists: inhibitors of VP16; HEK293 Gal4-VP16 luciferase reporter, luminescence; AID 687007; 2,500 compounds, 25% hits; inhibition, % at 8.5 µM; shares compounds with NR2F2 inh; in the data active = inhibition above about 13%
# NR2F2 inh conf – COUP-TFII (NR2F2) inhibition, confirmation assay | shares compounds with NR2F2 inh | HEK293 NGFI-A luciferase reporter, luminescence | inhibition, % at 8.5 µM | 2,500 compounds, 45% hits;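 active = mean inhibition over three repeats above a set limit taken from the earlier primary screen, cut at about 38% in these data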;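 also: 100% = cells given the luciferase reporter alone without the COUP-TF2 vector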
# * = called active by the depositor; / = no result given. A selection: hits, their analogues and other compounds. The true share with any hit is near 0.81%.
SMILES,NCOA3 inh,NR5A2 inv ag,SRC2 inh,NCOA1 inh,NR2F2 inh,VP16 Luc counter,NR2F2 inh conf
CCCCOCC1CN(CCCC)S(=O)(=O)c2c(Oc3ccc(C)cc3)cccc2O1 (centres undefined),/,/,1,/,5,/,/
CN1CCN(S(=O)(=O)c2ccc3c(c2)OCCO3)CC1,8,13,-6,4,2,/,/
Cc1ccc(C(CNC(=O)Nc2ccc(Cl)cc2)N2CCN(C)CC2)cc1 (centres undefined),-4,3,-10,-12,-5,/,/
COc1ccc(CNC(=O)c2cccc3c(-c4cccnc4)coc23)cc1OC,31,53,11,32,82*,4,75*
Cc1cc(OCC(=O)NCCCN2CCOCC2)cc(C)c1Cl,5,1,-7,-28,16,/,/
Cn1c(=O)c2c(nc(CN3CCc4ccccc4C3)n2CC(=O)c2ccccc2)n(C)c1=O,23,31,-2,11,0,/,/
COc1ccc(CN(Cc2cccnc2)C(=S)NCCc2ccccc2)cc1OC,21,-10,0,0,2,/,/
COc1ccc(CCNC(=O)c2ccc(Cl)c(S(=O)(=O)N3CCCCCC3)c2)cc1,12,26,16,17,63*,5,41*
Cc1ccc(-c2cc3onc(-c4ccccc4)c3c(=O)n2C)cc1,19,24,2,23,43*,34*,72*
CCN(C1CCCCC1)S(=O)(=O)c1ccc(S(=O)(=O)NCCc2ccncc2)cc1,19,-15,16,10,-6,/,/
COc1ccccc1OCc1nc2ccccc2[nH]1,-67,-149,-65,-112,-35,/,/
Cc1cc(C)n(-c2nc(NC(C)(C)C)nc(NC(C)(C)C)n2)n1,7,17,-2,-19,8,/,/
Cc1cc(C)c(C)c(S(=O)(=O)NCc2ccncc2)c1C,10,26,-3,4,38*,6,30
O=C(Nc1ccncc1)c1ccc(Cl)c(S(=O)(=O)N2CCCCC2)c1,8,36,14,20,61*,7,40*
O=C(NCc1cccc(Cl)c1)c1cccc2c(-c3cccnc3)coc12,-8,-1,13,3,42*,-2,4
Clc1ccccc1OCCCn1ccnc1,-18,-3,16,-26,6,/,/
Cc1ccc(S(=O)(=O)NCC(=O)N(CC(=O)NC2CCCC2)CC2CCCO2)cc1 (centres undefined),9,-8,-43,-8,2,/,/
Cc1ccc(Cn2ncc3c(N4CCN(Cc5ccc(Cl)cc5)CC4)ncnc32)cc1,20,26,16,22,39*,11,51*
CC1CCCN(S(=O)(=O)c2cc(C(=O)NCCc3ccc(S(N)(=O)=O)cc3)ccc2Cl)C1 (centres undefined),20,33,31,7,64*,7,39*
O=C(CNc1cccc(F)c1)Nc1cccc(S(=O)(=O)N2CCCCC2)c1,5,-10,6,-4,-16,/,/
O=C(Nc1ccccc1)c1ccc(S(=O)(=O)NCc2cccnc2)cc1,-1,-6,4,29,32,/,/
O=C(c1ccc(Cn2ccc([N+](=O)[O-])n2)cc1)N1CCN(Cc2ccccc2)CC1,15,24,16,2,11,/,/
Cc1ccccc1C(=O)O/N=C(\N)Cc1cccs1,-36,-49,-18,-60,-19,/,/
Cc1cccc(CNc2ncnc3ccc(-c4ccoc4)cc23)c1,49,10,27,39,7,/,/
CCOC(=O)c1c(NC(=O)c2cccnc2)sc(C(C)=O)c1C,27,15,-10,13,-2,/,/
CC(C)N(Cc1nc(-c2ccc(Cl)cc2)no1)C(=O)C12CC3CC(CC(C3)C1)C2,1,-16,15,-20,24,/,/
COC1=CC(=O)c2c(ccc3ncnc(N)c23)C1=O,69*,72,62*,60,55*,62*,44*
Cc1nc(CN(C)C(=O)c2cc(COc3ccc4ncccc4c3)on2)cs1,30,36,29,12,58*,0,52*
